Outcome data for one molecule are collected here from PubChem BioAssay AID1037 (National Center for Advancing Translational Sciences (NCATS), 2008).

Structures are written as SMILES. Active and inactive are the calls of the source. The call rests on the fitted dose curve.

This assay in a line: NSCLC 2 Cell Viability Secondary Assay for qHTS Assay for Epigenetic Modulators. Conditions: NSCLC 2 viability, MTS absorbance, 4 days. An excerpt:
NIH Molecular Libraries Screening Centers Network [MLSCN] NIH Chemical Genomics Center [NCGC] MLSCN Grant: 1 X01 MH079860-01 Assay Provider: Elisabeth D. Martinez, University of Texas SW Medical Center NCGC Assay Overview: This secondary assay characterizes selected actives identified in the qHTS of the Locus Derepression (LDR) assay (PubChem AID 597). The LDR assay detects the derepression of a GFP reporter that is stably integrated in a region of the genome of murine c127i mammary cells that is presumably silenced. Compounds that cause derepression of the locus to express GFP are identified by enumerating GFP positive cells using a laser-scanning microplate cytometer. […] NSCLC 2 cell viability was measured using Cell Titer 96 AQueous One (Promega), an assay which detects the ability of metabolically active cells to reduce a tetrazolium salt substrate (MTS), into a soluble formazan product that can be measured by colorimetry.
NCGC Assay Protocol Summary NSCLC 2 cells were plated in 96-well flat bottom tissue culture dishes (Corning) and grown overnight at 37 C and 5% CO2, then treated with compounds, incubated 4 days, and assayed for viability using the Cell Titer 96 AQueous One kit (Promega) according to the manufacturer's protocol. Absorbance at 490 nm and 650 nm (reference) was measured by a Spectra Max (Molecular Devices). […]

Consider `CN1CSC(=S)N(C)C1`, for which the result was inactive.
